From PubChem BioAssay
Active and inactive are the calls of the source. Unless noted, no rule for the calls is given here.

Experiments:
[1] = tested on: XIP peptide (Xip251-270) binding; test: small-molecule binders of XIP peptide, primary screen, biochemical, small-molecule microarray, fluorescence 635/667 nm, 0.1 µg/mL protein (AID 1182); conditions: fluorescent protein binding, 635 nm, higher = more signal, called active from +8 up or from −8 down
XIP peptide (Xip251-270) = test: small-molecule binders of XIP peptide, primary screen, biochemical, small-molecule microarray, fluorescence 635/667 nm, 0.5 µg/mL protein (AID 1183); conditions: small-molecule microarray binding, fluorescence 635 nm; higher = more signal
[2] = Plasmodium falciparum growth inhibition, primary screen, strain 3D7, DAPI fluorescence, 100 nL (AID 1184);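 also: parasites grown inside human red blood cells in medium with human serum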; conditions: P. falciparum 3D7 growth, 3 d, higher = more signal
[3] = biological target: Homeobox protein Hox-A13 (Mus musculus) (UniProt Q62424); test: inhibitors of HoxA13-DNA binding, primary screen, biochemical, fluorescence polarization, labeled oligonucleotide (AID 1185); conditions: 15 min, higher = more signal, called active from +8 up or from −8 down
Sequence of Homeobox protein Hox-A13 (Mus musculus) (Q62424 whole entry, looked up): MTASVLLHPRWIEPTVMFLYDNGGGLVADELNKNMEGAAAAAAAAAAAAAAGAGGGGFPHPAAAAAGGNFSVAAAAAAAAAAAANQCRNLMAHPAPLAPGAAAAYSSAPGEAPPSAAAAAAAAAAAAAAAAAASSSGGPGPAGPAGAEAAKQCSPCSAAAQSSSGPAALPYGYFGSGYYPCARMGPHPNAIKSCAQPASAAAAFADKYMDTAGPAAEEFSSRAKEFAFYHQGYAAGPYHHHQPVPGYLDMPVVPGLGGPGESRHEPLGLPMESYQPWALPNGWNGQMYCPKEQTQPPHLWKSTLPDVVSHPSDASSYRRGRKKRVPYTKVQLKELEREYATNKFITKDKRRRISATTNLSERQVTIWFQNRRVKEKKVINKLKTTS

[4] = inhibitors of hydroxyurea-induced Chk1 phosphorylation, primary screen, imaging, HeLa, phospho-Chk1 antibody, percent positive cells (AID 1186); conditions: hydroxyurea-induced phospho-Chk1 immunofluorescence imaging, higher = more signal
[5] = inhibitors of hydroxyurea-induced Chk1 phosphorylation, primary screen, imaging, HeLa, phospho-Chk1 nuclear intensity (AID 1187); conditions: hydroxyurea-induced phospho-Chk1 immunofluorescence imaging, higher = more signal

SMILES | composite z-score [1] | composite z-score (XIP peptide (Xip251-270)) | z-score [2] | z-score [3] | z-score [4] | z-score [5]
CCCN1C(=O)[C@@]2(c3ccc([N+](=O)[O-])cc3)CC(=O)N(C3CCCCC3)[C@@H]2c2ccc(CO)cc21 | -0.403 (inactive) | 0.107 | 0.069 | -1.26 (inactive) | 0.257 (inactive) | 0.105 (inactive)
COc1cccc(C)c1NC(=O)O[C@H]1[C@H](OC(=O)Nc2ccccc2)[C@@H](OC(=O)Nc2ccccc2)[C@@H](OC)O[C@@H]1CO | 1.3 (inactive) | 0.912 | -2.57 | -4.95 (inactive) | -0.515 (inactive) | -0.515 (inactive)
O=C1N(Cc2ccccc2)c2ccccc2C[C@@]12N=C(c1ccc(OCCCO)cc1)O[C@H]2c1ccccc1 | 1.85 (inactive) | 0.541 | -2.52 | -5.07 (inactive) | 0.134 (inactive) | 0.553 (inactive)
COC(=O)C(CC#Cc1ccc2c(c1)[C@]1(C(=O)N2)[C@H](C(=O)N2CCN(c3ncccn3)CC2)[C@H]2C(=O)O[C@H](c3ccccc3)[C@H](c3ccccc3)N2[C@@H]1c1ccc(O)cc1)C(=O)OC | 0.959 (inactive) | 0.782 | -2.28 | -2.37 (inactive) | -0.413 (inactive) | -1.02 (inactive)
Cc1ccc(N2C(=O)c3ccccc3[C@@H](C(=O)NCCN3CCOCC3)[C@@H]2c2ccc(CO)cc2)nc1 | 0.0616 (inactive) | 0.669 | 1.41 | -1.67 (inactive) | 0.0197 (inactive) | 0.274 (inactive)
COCCOC(=O)N1C(=O)[C@@]2(c3cc(C#CCNC(N)=O)ccc31)[C@H](C(=O)N1CCN(c3ncccn3)CC1)[C@H]1C(=O)O[C@H](c3ccccc3)[C@H](c3ccccc3)N1[C@@H]2c1ccc(O)cc1 | -0.417 (inactive) | 0.288 | 0.614 | -0.508 (inactive) | -0.171 (inactive) | -0.206 (inactive)
CC(C)(C)OC(=O)CC[C@@]1(C(=O)N2CCOCC2)N=C(c2ccc(OCCCO)cc2)O[C@@H]1c1ccccc1CN=[N+]=[N-] | 3.3 (inactive) | 0.838 | -2.12 | -4.94 (inactive) | 0.158 (inactive) | 0.291 (inactive)
CCCCCN1CC=CC23O[C@@H]4/C=C\CCCOC(=O)C4[C@H]2C(=O)N(CCO)[C@@H]3C1=O (stereo partly drawn) | -0.0751 (inactive) | 0.663 | -1.31 | -3.77 (inactive) | 0.169 (inactive) | 0.205 (inactive)
COc1ccc([Si](C)(C)[C@@H]2[C@@H](CC(=O)N3CCC[C@H]3CO)O[C@]3(C(=O)N(Cc4cccc(N5C(=O)c6cccc7cccc5c67)c4)c4ccccc43)[C@H]2C)cc1 | 3.7 (inactive) | 0.703 | -2.1 | -2.34 (inactive) | -0.798 (inactive) | -0.489 (inactive)
[N-]=[N+]=Nc1ccccc1C[C@]1(C(=O)N2CCCCC2)N=C(c2ccc(OCCCO)cc2)O[C@H]1c1ccccc1 | 1.48 (inactive) | 0.758 | -2.34 | -5.43 (inactive) | -0.554 (inactive) | -0.78 (inactive)
CCc1cccc(NC(=O)O[C@H]2[C@H](OC(=O)Nc3ccccc3-c3ccccc3)[C@H](OC(=O)Nc3ccccc3-c3ccccc3)[C@@H](OC)O[C@@H]2CO)c1 | 0.187 (inactive) | 0.591 | -2.53 | -1.39 (inactive) | -0.36 (inactive) | 0.0172 (inactive)
CC(C)c1ccc(NN2C(C(O)c3ccccc3)C=CC3C(=O)N(c4ccccc4)C(=O)C32)cc1 (stereo not drawn) | 0.542 (inactive) | 0.602 | -0.164 | -1.36 (inactive) | -1.43 (inactive) | -1.77 (inactive)
O=C1NC(=O)C2C1C=CC(C(O)C1CCCCC1)N2Nc1ccccn1 (stereo not drawn) | -0.275 (inactive) | 0.27 | 0.582 | -2.17 (inactive) | 1.04 (inactive) | 1.39 (inactive)
